The values that follow come from PubChem BioAssay (NCATS).

A number with no mark means an inactive call. Inconclusive results are not listed. Activity calls are given as the source filed them. Unless noted, calls come from the whole dose curve; as a rule, active = well fitted curve in the direction sought with a large enough effect; inconclusive = small, poorly fitted or top-dose-only effect, or another doubt; inactive = no such curve, though single readings can be large; an effect the other way counts as inactive or inconclusive.

For assay [1], the target named is Cytochrome P450 3A4 (Homo sapiens) (UniProt P08684). Description: qHTS Assay for Inhibitors and Substrates of Cytochrome P450 3A4 (AID 884). For activity change, negative = inhibition: % is set by controls: 0 for no effect and ±100 for the full control effect. Note: nearly all actives have a fitted effect of over 50% in size. Note: potency is the fitted concentration of half-maximal effect. In a few lines:
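Luminescent readout of luciferin produced by CYP3A4 (20 nM) dealkylation of Luciferin-PPXE, 25 uM (its KM). NADPH-driven reaction ran 60 min at RT after 10 min compound preincubation; data scaled to 57 uM ketoconazole as 100% inhibition.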
Background: In qHTS, concentration-response curves come from the screen itself.

For assay [2], the target named is Cytochrome P450 2C19 (Homo sapiens) (UniProt P33261). Put plainly: qHTS Assay for Inhibitors and Substrates of Cytochrome P450 2C19 (AID 899). Note: nearly all actives have a fitted effect of over 60% in size. Note: potency is the fitted concentration of half-maximal effect. In a few lines: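 Luminescent read-out of luciferin formed from Luciferin-H EGE (10uM, equal to KM). Enzyme 5nM in 50mM KPO4; compound added, 10 min at 37C, then NADPH regenerating system for 60 min at 37C. Full inhibition defined by 57uM ketoconazole.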
Chain of Cytochrome P450 2C19 (Homo sapiens) (P33261 whole entry, looked up): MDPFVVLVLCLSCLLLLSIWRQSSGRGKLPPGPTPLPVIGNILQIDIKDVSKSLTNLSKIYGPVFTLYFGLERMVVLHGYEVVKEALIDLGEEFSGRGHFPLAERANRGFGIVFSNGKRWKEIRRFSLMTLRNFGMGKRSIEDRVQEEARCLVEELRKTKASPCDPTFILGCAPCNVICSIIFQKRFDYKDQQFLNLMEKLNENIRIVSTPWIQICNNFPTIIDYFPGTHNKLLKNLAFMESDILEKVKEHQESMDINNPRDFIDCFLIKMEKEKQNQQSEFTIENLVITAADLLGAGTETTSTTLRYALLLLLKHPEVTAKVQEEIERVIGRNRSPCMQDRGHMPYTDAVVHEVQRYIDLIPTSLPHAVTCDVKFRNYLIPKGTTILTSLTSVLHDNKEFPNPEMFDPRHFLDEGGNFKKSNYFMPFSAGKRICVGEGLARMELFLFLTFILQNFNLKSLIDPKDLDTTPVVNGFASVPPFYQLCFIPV

Assay [3] is described as follows: qHTS Assay for Identification of Small Molecule Agonists for Hypoxia Response Element Signaling Pathway (AID 914; active = well fitted activation curve with a large enough effect in the signal ratio, with a control signal flat, not every such curve was filed as active; the % refers to the signal ratio; note: % of control where 0% means no effect). The note with it: ME-180 (cervical carcinoma) HRE-bla reporter, beta-lactamase ratio, CoCl2, 17 h; activation: stronger effect = higher value. The essentials:
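ME-180 cells carrying an HRE-driven beta-lactamase reporter were treated with compounds in a titration series plus an EC50 level of CoCl2 for 17 h at 37 degrees Celsius; CCF4 readout as the 460nm/530nm ratio gave AC50 values.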

In assay [4] the target is Rap guanine nucleotide exchange factor 4 (Homo sapiens) (UniProt Q8WZA2). Put plainly: Confirmatory qHTS for agonist of cAMP-regulated guanine nucleotide exchange factor 4 (EPAC2) (AID 1645884).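 Note: nucleotide exchange releases bodipy-GDP from Rap1 and this lowers its fluorescence; % is set by controls: 0 for no effect and ±100 for the full control effect; nearly all actives have a fitted effect of over 65% in size.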
Chain of Rap guanine nucleotide exchange factor 4 (Homo sapiens) (Q8WZA2 whole entry, looked up): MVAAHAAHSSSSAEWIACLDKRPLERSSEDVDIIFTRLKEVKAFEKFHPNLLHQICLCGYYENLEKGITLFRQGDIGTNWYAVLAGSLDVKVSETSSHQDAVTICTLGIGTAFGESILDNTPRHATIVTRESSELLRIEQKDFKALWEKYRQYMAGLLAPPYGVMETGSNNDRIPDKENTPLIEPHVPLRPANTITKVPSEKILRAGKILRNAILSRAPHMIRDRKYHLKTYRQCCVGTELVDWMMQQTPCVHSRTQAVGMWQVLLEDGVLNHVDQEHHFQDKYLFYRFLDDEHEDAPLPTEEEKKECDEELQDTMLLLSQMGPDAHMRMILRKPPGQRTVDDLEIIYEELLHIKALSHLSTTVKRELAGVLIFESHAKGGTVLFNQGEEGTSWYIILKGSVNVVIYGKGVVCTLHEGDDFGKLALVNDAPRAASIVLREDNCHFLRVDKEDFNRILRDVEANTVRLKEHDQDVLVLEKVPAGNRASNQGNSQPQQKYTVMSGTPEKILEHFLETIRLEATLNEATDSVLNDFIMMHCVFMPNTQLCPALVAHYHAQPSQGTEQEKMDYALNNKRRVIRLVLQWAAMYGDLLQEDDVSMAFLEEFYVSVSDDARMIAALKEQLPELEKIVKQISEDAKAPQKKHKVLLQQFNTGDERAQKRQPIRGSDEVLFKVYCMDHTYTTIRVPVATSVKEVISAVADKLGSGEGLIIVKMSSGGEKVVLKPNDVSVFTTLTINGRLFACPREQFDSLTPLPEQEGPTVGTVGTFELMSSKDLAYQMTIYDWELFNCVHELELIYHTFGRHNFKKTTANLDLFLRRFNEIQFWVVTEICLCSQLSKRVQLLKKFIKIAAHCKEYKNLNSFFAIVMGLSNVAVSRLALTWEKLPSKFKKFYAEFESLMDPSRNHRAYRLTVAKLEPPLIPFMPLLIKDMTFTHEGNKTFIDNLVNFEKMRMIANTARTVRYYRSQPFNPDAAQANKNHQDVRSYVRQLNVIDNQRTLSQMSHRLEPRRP
Assay [5] in a line: Confirmation and Secondary Assay for Modulators of Hemoglobin Beta Chain Splicing at IVS2 654 locus (AID 910).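 Note: HeLa cells stably carrying EGFP split by mutant beta-globin IVS2-654 intron; % of control where 0% means no effect.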 In a few lines: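 HeLa cells stably expressing EGFP interrupted by β-globin IVS2-654 intron, seeded overnight in Opti-MEM/2% FCS, then treated 2 days at 37 °C. Restored splicing read as total peak GFP intensity per well by laser scanning cytometry (488 nm excitation, 500–520 nm emission); 500 nM antisense PNA as control.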

Assay [6] in a line: Confirmation and Secondary Assay for Modulators of Hemoglobin Beta Chain Splicing at IVS2 705 locus (AID 930).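 Note: HeLa cells stably expressing the EGFP-705 splicing reporter; % of control where 0% means no effect.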 In a few lines: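 HeLa cells stably carrying EGFP interrupted by mutant beta-globin IVS2-705 intron (CMV-driven) were seeded at 500 cells/well, treated next day with compound for 2 days at 37C; corrected splicing restores EGFP, read as total peak GFP intensity per well.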

The target of assay [7] is Cytochrome P450 2C9 (Homo sapiens) (UniProt P11712). Put plainly: qHTS Assay for Inhibitors and Substrates of Cytochrome P450 2C9 (AID 883). For activity change, negative = inhibition: % is set by controls: 0 for no effect and ±100 for the full control effect. Note: nearly all actives have a fitted effect of over 60% in size. Note: potency is the fitted concentration of half-maximal effect. In a few lines: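 10nM CYP2C9 + 100uM Luciferin-H (=KM), 25mM KPO4; cpd 10 min 37C; NADPH regen, 60 min 37C; stop/detect with P450 Glo-Buffer 20 min; luminescence. Norm. to 57uM sulphaphenazole as full inhibition.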
Chain of Cytochrome P450 2C9 (Homo sapiens) (P11712 whole entry, looked up): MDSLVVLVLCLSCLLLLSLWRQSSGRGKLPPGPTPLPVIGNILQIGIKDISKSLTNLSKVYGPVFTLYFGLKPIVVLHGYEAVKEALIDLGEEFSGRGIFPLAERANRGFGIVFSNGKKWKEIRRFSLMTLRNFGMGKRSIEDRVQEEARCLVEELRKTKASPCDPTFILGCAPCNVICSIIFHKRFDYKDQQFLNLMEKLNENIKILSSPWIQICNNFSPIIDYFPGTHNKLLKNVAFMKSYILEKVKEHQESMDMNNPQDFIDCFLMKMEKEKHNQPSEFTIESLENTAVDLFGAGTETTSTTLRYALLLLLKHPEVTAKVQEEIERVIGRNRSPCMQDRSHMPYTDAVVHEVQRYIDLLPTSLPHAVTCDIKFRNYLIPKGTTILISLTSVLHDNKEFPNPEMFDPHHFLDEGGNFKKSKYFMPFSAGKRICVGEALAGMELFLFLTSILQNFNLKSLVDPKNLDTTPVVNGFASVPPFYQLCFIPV
A short description of assay [8]: NCATS anti-infectives library activity on HEK293 viability as a counter-qHTS vs the C. elegans viability qHTS (AID 1745854). Note: % is set by controls: 0 for no effect and ±100 for the full control effect. In a few lines: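 CellTiter-Glo luminescence, read on a CCD imager, scored viability of HEK293 cells after 24 hr compound exposure at 37C. Library tested in several concentrations, 1:5 steps, up to 41.7 uM; digitonin served as control.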
Assay [9] deals with Cytochrome P450 2D6 (Homo sapiens) (UniProt P10635). Description: qHTS Assay for Inhibitors and Substrates of Cytochrome P450 2D6 (AID 891). Note: potency is the fitted concentration of half-maximal effect; nearly all actives have a fitted effect of over 60% in size. The essentials:
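Luminescent read-out of luciferin formed by 5 nM human CYP2D6 demethylating 30 uM Luciferin-ME EGE (Km level) over 60 min at room temperature after NADPH regeneration addition. Data normalized to full inhibition by 1.43 uM quinidine.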

In assay [10] the target is ATP-dependent 6-phosphofructokinase (Trypanosoma brucei brucei) (UniProt O15648). Put plainly: qHTS Assay to Find Inhibitors of T. brucei phosphofructokinase: hit validation (AID 492961). Note: % is set by controls: 0 for no effect and ±100 for the full control effect. In a few lines: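 Luminescence from ADP-Glo reports ADP generated as T. brucei PFK (1.25 nM) phosphorylates 0.5 mM fructose-6-phosphate using 0.1 mM ATP. Reactions ran 45 min at room temperature, pH 8.0.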
Chain of ATP-dependent 6-phosphofructokinase (Trypanosoma brucei brucei) (O15648 whole entry, looked up): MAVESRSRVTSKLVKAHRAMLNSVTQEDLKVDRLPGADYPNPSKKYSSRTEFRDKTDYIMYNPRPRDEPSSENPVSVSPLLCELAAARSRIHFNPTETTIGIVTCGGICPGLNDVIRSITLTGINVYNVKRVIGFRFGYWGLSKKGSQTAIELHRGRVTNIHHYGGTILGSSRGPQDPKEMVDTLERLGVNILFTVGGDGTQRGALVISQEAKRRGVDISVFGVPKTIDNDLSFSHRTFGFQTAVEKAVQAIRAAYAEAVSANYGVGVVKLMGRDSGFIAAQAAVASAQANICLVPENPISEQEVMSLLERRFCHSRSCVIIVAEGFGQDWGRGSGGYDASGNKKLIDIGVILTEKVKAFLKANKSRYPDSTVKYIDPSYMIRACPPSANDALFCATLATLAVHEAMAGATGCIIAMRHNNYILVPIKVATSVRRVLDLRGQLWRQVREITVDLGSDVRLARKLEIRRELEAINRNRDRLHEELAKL

Assay [11] in a line: qHTS profiling for inhibitors of Plasmodium falciparum proliferation (AID 504749).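 Note: 0% = DMSO vehicle and full inhibition = artemisinin control; nearly all actives have a fitted effect of over 60% in size.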 The settings on record: P. falciparum in erythrocytes, SYBR Green DNA, 72 h, at 12.8 µM (top of the series). In a few lines: (§1)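 SYBR Green fluorescence (ex 485 nm, em 535 nm) reports parasite DNA after 72 h compound exposure of infected red cells at 0.3% parasitemia, 2.5% hematocrit; signal normalized to 0.29 uM artemisinin and vehicle wells.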

The next assay concerns AS120. The assay is described as above. The settings on record: P. falciparum in erythrocytes, SYBR Green DNA, 72 h; series mostly up to 28.7 µM. In a few lines: as §1
For another assay, the system named is ATS189. The description is as above. The settings on record: P. falciparum in erythrocytes, SYBR Green DNA, 72 h; series mostly up to 28.7 µM. In a few lines: as §1
In another assay the test system is CP203. The assay is described as above. The settings on record: P. falciparum in erythrocytes, SYBR Green DNA, 72 h; series mostly up to 28.7 µM. In a few lines:
as §1

Another assay concerns CP291. The assay is described as above. The note with it: P. falciparum in erythrocytes, SYBR Green DNA, 72 h; series mostly up to 28.7 µM. The essentials:
as §1

For the next assay, the system named is DFO2036. The assay is described as above. The note with it: P. falciparum in erythrocytes, SYBR Green DNA, 72 h; series mostly up to 28.7 µM. The essentials:
as §1

Another assay deals with W2. The assay is described as above. The settings on record: P. falciparum in erythrocytes, SYBR Green DNA, 72 h; series mostly up to 28.7 µM. The essentials:
as §1

Chain of Cytochrome P450 3A4 (Homo sapiens) (P08684 whole entry, looked up): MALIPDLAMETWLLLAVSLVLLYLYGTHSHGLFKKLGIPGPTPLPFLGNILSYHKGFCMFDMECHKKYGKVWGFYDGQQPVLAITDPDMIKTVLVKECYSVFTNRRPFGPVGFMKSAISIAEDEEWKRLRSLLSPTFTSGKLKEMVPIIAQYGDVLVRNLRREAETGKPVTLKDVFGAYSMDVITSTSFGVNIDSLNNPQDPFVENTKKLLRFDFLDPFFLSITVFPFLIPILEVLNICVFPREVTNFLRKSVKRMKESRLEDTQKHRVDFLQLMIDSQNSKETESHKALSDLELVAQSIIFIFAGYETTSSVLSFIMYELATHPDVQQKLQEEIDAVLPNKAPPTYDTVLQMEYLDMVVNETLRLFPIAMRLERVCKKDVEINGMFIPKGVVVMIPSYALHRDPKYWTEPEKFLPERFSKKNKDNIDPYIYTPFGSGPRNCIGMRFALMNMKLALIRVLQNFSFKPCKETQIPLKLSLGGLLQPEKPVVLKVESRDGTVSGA
Chain of Cytochrome P450 2D6 (Homo sapiens) (P10635 whole entry, looked up): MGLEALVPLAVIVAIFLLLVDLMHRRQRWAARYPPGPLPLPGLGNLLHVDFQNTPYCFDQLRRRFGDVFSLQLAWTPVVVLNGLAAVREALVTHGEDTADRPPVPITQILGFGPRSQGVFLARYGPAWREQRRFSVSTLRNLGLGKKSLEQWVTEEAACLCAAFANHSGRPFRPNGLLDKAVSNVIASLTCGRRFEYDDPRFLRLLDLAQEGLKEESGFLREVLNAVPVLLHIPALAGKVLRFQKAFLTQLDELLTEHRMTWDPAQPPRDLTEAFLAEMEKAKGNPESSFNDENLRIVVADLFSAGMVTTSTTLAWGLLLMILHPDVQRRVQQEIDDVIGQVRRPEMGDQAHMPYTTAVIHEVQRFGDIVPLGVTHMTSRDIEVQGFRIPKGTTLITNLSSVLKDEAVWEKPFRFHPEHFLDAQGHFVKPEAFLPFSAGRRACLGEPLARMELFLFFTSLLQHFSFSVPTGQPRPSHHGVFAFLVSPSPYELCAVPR

For the molecule `Cc1cccc(CNc2nc(-c3ccc4c(c3)OCO4)nc3ccccc23)c1`, the Potency in [1] was 0.398 µM (active); in assay [2], 3.16 µM (active). For the same molecule, the activation in assay [3] was 6.93%. Moreover, the call in assay [4] was inactive.
On to `COc1ccc(-n2c(=O)c(-c3cc(F)cc(F)c3)nc3cnc(N(C)C)nc32)cc1`, for which, in assay [4], the outcome was inactive.
As to `COCCn1c(=O)c(-c2cccs2)nc2cnc(N(C)C)nc21`, in assay [1], the Potency is 7.94 µM (active).
Consider `O=C(Oc1ccccc1)N1CCC2(CCCN(c3ccccc3)C2)CC1`, for which the outcome in [4] was inactive.
In the case of `COc1cc(O)c2c(=O)cc(C)oc2c1CC=C(C)C`, the molecule was classed as inactive in assay [5], in assay [6] and in assay [4].
Turning to `COc1ccc(C(=O)N2CCC3(CC2)CN(c2ccncc2)C3)cc1`, the molecule was called inactive in assay [4].
As to `FC(F)(F)c1ccccc1-c1nc(N2CCOCC2)c2ccccc2n1`, the activation in assay [3] is 9.18%. Moreover, in assay [4], the outcome was inactive.
With `O=C(c1cnccn1)N1CCC[C@@]2(CCN(C(c3ccccc3)c3ccccc3)C2)C1`, the molecule was called inactive in assay [4].
Turning to `O=c1cnc2cnc(Oc3cccc(Cl)c3)nc2n1Cc1ccc(F)cc1`, in assay [7], the Potency is 7.94 µM (active). Besides, in assay [4], the molecule was classed as inactive.
Turning to `Cc1noc(C)c1-c1cc(NC2CCNCC2)ncn1`, the activity change, negative = inhibition in assay [7] is 23.1% [at 2.29 µM]. The Potency result in assay [1] and in assay [2] was “inactive” throughout.
With `CN(C)c1ncc2nc(-c3cc(F)cc(F)c3)c(=O)n(CCC#N)c2n1`, the Potency entry in assay [7] was “inactive”.
For `COc1ccccc1-c1cc(NCc2cccc(C)c2)ncn1`, the Potency in assay [1] was 6.31 µM (active); in assay [2], 3.98 µM (active).
As to `COCCn1c(=O)c(C)nc2cnc(N3CCN(C)CC3)nc21`, the Potency entry in [7] is “inactive”.
Same read-out and setting: for `CN1CCN(c2ncc3nc(-c4cc(F)cc(F)c4)c(=O)n(C)c3n2)CC1` the value was “inactive”.
Take `O=C(c1cccc(F)c1)N1CCC2(CCN(Cc3cc(C(F)(F)F)cc(C(F)(F)F)c3)CC2)CC1`: in [1], the Potency entry was “inactive”. The result in assay [4] was inactive.
For `Cn1cc(-c2nc3cnc(N4CCNCC4)nc3n(C)c2=O)c2ccccc21`, the Potency in assay [7] is 7.94 µM (active).
Take `CC(C)=CCC1=C(O)c2ccccc2C(=O)C1=O`: the outcome in assay [5] and in assay [6] was inactive. For the same molecule, the Potency result in assay [8] is “inactive”.
In the case of `COc1ccccc1CNc1ccnc(-c2ccc3c(c2)OCO3)n1`, the Potency in [1] is 1.58 µM (active); in assay [9], 0.794 µM (active); in assay [2] it was 3.16 µM (active). Besides, the result in [5], in assay [6] and in [4] was inactive.
As to `O=c1c(-c2cc(F)cc(F)c2)nc2cnc(N3CCNCC3)nc2n1Cc1cccs1`, the Potency in assay [7] is 3.98 µM (active).
`COc1ccccc1CNc1nc(-c2c(C)noc2C)nc2ccccc12`: the molecule was classed as inactive in [4].
For `Oc1ccc(/C=C\c2cc(O)cc(O)c2)cc1`, the result in assay [5], in assay [6], in assay [10] and in assay [4] was inactive. Further, the activity, negative = inhibition is 3.83% in assay [11] (parasite line A) and -0.952% in assay [11] (parasite line B). Moreover, the Potency entry in the assay with AS120, in the assay on ATS189, with CP203, with CP291, in the assay with DFO2036 and in the assay with W2 was “inactive” throughout.
In the case of `Cc1noc(C)c1-c1cc(N2CCN(C)CC2)ncn1`, the activity change, negative = inhibition in assay [7] was 31% [at 2.29 µM].
In the case of `O=C(Nc1ccccc1)N1CCCC2(CCN(C(=O)c3cc(C(F)(F)F)cc(C(F)(F)F)c3)CC2)C1`, in assay [4], the result was inactive.
